Structures are written as SMILES. Counter-ions that a name gives are not always drawn. Unmarked numbers belong to inactive results.

The subject of the assay is WPMY1-CANX-COX4. In words: phenotypically active (imaging signature differs from DMSO and reproducible) at any of 0.3-9 uM (binary (1 = active, 0 = inactive)); higher = active. The conditions noted are these: treatment time: 24 h. The method in brief: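 Cells from fifteen gene-edited reporter lines (A549, HepG2 and WPMY1) were treated for 24 h at 0.3, 1, 3 or 9 µM and imaged live, four wells per condition. Features were normalised per well to solvent control wells. A condition deviated if ≥3 of 4 wells passed the 95th percentile of control Euclidean distances and was reproducible if its median replicate Pearson correlation beat the 95th percentile of non-replicates; phenotypic activity needed both.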
As for `Nc1ncnc2c1ncn2[C@H]1O[C@@H](C(=O)N2CCN(CC(=O)Nc3cccc4c3CNC4=O)CC2)[C@H](O)[C@@H]1O`, the phenotypically active was 0.

`COc1ccc2cc(CCC(C)=O)ccc2c1` [nabumetone]: the phenotypically active was 0.

For the molecule `CC(C)c1ccc2oc3nc(N)c(C(=O)O)cc3c(=O)c2c1` [Amlexanox], the phenotypically active was 0.

Regarding `O=C(/C=C/N1C[C@H]2C[C@@H]1CN2c1ccccn1)c1ccccc1O`, the phenotypically active is 0.

`C#CCN(C)Cc1ccccc1` [pargyline]: the phenotypically active is 0.

Turning to `Cc1nc2c(O)cccc2c(=O)[nH]1`, the phenotypically active was 0.

For the molecule `CC(C)Cn1c(=O)n(C)c(=O)c2[nH]cnc21`, the phenotypically active is 0.

Take `COc1ccccc1OCC(O)CN1CCN(CC(=O)Nc2c(C)cccc2C)CC1` (stereo not given) [ranolazine]: the phenotypically active is 0.

On to `COC(=O)c1c(C)cc(OC(=O)c2c(C)cc(O)c(C=O)c2O)c(C)c1O` [Atranorin], for which the phenotypically active was 0.

With `CC(C)NCCCC1(C(N)=O)c2ccccc2-c2ccccc21` [indecainide], the phenotypically active is 0.

Regarding `O=C1c2ccccc2C(Cc2ccncc2)(Cc2ccncc2)c2ccccc21`, the phenotypically active was 0.

For `CC1=NN(c2ccc(C(=O)O)cc2)C(=O)/C1=C\c1ccc(-c2cc(C)c(C)cc2[N+](=O)[O-])o1`, the phenotypically active is 0.

For the molecule `CCCC(=O)Nc1ncnc2c1ncn2[C@@H]1O[C@@H]2COP(=O)(O)O[C@H]2[C@H]1OC(=O)CCC` [Dibutyryl-cAMP, sodium salt], the phenotypically active was 0.

For the molecule `CCO[C@@H](Cc1ccc(OCCc2ccc(OS(C)(=O)=O)cc2)cc1)C(=O)O` [Tesaglitazar], the phenotypically active was 0.

For the molecule `O=c1[nH]cnc2ccccc12`, the phenotypically active is 0.

With `S=P(N1CC1)(N1CC1)N1CC1` [thiotepa], the phenotypically active was 0.

For the molecule `C[C@](N)(Cc1ccc(O)c(O)c1)C(=O)O` [methyldopa], the phenotypically active is 0.

For `CC1CCC(C(C)C)C(O)C1` [L-menthol], the phenotypically active is 0.

`CCCCC1=NC2(CCCC2)C(=O)N1Cc1ccc(-c2ccccc2-c2nnn[nH]2)cc1` [irbesartan]: the phenotypically active is 0.

As to `CC(=O)Oc1ccccc1C(=O)O` [aspirin], the phenotypically active was 0.

Consider `CC(C(=O)O)c1ccc(C(=O)c2cccs2)cc1` (stereo not given) [suprofen], for which the phenotypically active was 0.

For `FC(F)OC(F)C(F)(F)F` (stereo not given) [desflurane], the phenotypically active is 0.

With `CC(C)NCC(O)c1ccc(NS(C)(=O)=O)cc1` (stereo not given) [sotalol], the phenotypically active was 0.

Regarding `COc1ccc(C(C)=O)c(O)c1` [2'-Hydroxy-4'-Methoxyacetophenone], the phenotypically active is 0.

As to `CC(=O)[C@H]1CC[C@H]2[C@@H]3CCC4=CC(=O)CC[C@]4(C)[C@H]3CC[C@]12C` [progesterone], the phenotypically active was 0.
